From PubChem BioAssay (NCI)
This is part of a sample that, as a whole, favours compounds with a hit. Of some 83,000 tested, about 20% had one in any assay.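 How to read the values: 0–100, growth inhibition (40 = 60% inhibited); 0, no net growth; -100 to 0, cell death (-40 = 40% of starting cells died; -100 = all dead).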 Calls of active or inactive are those of the source. How the source made its calls: active means growth percent below 10; inactive means the rest.

Experiments:
Assay in all cases: NCI-60 one-dose screen, 48 h (100 = growth as untreated, 0 = no growth, -100 = all killed)
Settings in all cases: 10 µM unless noted
NCI-H23 lung = system: NCI-H23 lung
NCI-H226 lung = system: NCI-H226 lung
NCI-H322M lung = system: NCI-H322M lung
HOP-62 NSCLC = system: HOP-62 NSCLC
NCI-H460 lung = system: NCI-H460 lung
HOP-92 NSCLC = system: HOP-92 NSCLC
A549/ATCC NSCLC = system: A549/ATCC NSCLC
786-0 renal = system: 786-0 renal
COLO 205 colon = system: COLO 205 colon
DU-145 prostate = system: DU-145 prostate
K-562 leukemia = system: K-562 leukemia
MALME-3M melanoma = system: MALME-3M melanoma
MDA-MB-231 breast = system: MDA-MB-231 breast
RXF 393 renal = system: RXF 393 renal
SF-268 CNS = system: SF-268 CNS
SF-295 CNS = system: SF-295 CNS
SF-539 CNS = system: SF-539 CNS
UACC-257 melanoma = system: UACC-257 melanoma
M14 melanoma = system: M14 melanoma
NCI-H522 lung = system: NCI-H522 lung

Measured: growth

COc1cc(NC(C)CCCNC(C)C)c2ncccc2c1OC (centres undefined)
inactive: NCI-H23 lung 89.5% | NCI-H226 lung 95% | NCI-H322M lung 99.7% | HOP-62 NSCLC 98.3% | NCI-H460 lung 98.6% | HOP-92 NSCLC 74.6% | A549/ATCC NSCLC 102% | 786-0 renal 86.8% | COLO 205 colon 90.6% | DU-145 prostate 113% | K-562 leukemia 104% | MALME-3M melanoma 105% | MDA-MB-231 breast 89% | RXF 393 renal 95% | SF-268 CNS 105% | SF-295 CNS 99.9% | SF-539 CNS 85.6% | UACC-257 melanoma 107% | M14 melanoma 97%

CC(C)=CCC[C@](C)(O)[C@H]1CC[C@]2(C)[C@@H]1CC[C@@H]1[C@@]3(C)Cc4nccnc4C(C)(C)[C@@H]3CC[C@]12C
inactive: NCI-H23 lung 66.9% | NCI-H226 lung 74.6% | NCI-H322M lung 100% | HOP-62 NSCLC 94.6% | NCI-H460 lung 73.6% | HOP-92 NSCLC 93.2% | A549/ATCC NSCLC 46.3% | 786-0 renal 78.6% | COLO 205 colon 76.3% | DU-145 prostate 70.9% | K-562 leukemia 63.2% | MALME-3M melanoma 66.4% | MDA-MB-231 breast 74.4% | RXF 393 renal 94.3% | SF-268 CNS 86.5% | SF-295 CNS 95.2% | SF-539 CNS 76.3% | UACC-257 melanoma 75.7% | M14 melanoma 71.4%

O=C(/C=C/c1cccs1)c1ccc(Cl)nc1
inactive: NCI-H23 lung 102% | NCI-H226 lung 107% | NCI-H322M lung 99.3% | HOP-62 NSCLC 94.9% | NCI-H460 lung 106% | HOP-92 NSCLC 105% | A549/ATCC NSCLC 98.6% | 786-0 renal 93.7% | DU-145 prostate 106% | K-562 leukemia 97.1% | MALME-3M melanoma 95.7% | MDA-MB-231 breast 116% | RXF 393 renal 119% | SF-268 CNS 102% | SF-295 CNS 101% | SF-539 CNS 101% | UACC-257 melanoma 100% | M14 melanoma 101%

CCOC(=O)c1nc(Nc2ccc(NC(=O)Nc3ccc(F)cc3)cc2)c2ccccc2n1
inactive: NCI-H23 lung 92.3% | NCI-H226 lung 90.4% | NCI-H322M lung 97% | HOP-62 NSCLC 97.6% | NCI-H460 lung 99.1% | HOP-92 NSCLC 106% | A549/ATCC NSCLC 102% | 786-0 renal 106% | COLO 205 colon 108% | DU-145 prostate 108% | K-562 leukemia 102% | MALME-3M melanoma 92.6% | MDA-MB-231 breast 95.9% | RXF 393 renal 93.2% | SF-268 CNS 98.3% | SF-295 CNS 99.8% | SF-539 CNS 99.9% | UACC-257 melanoma 103% | M14 melanoma 97%

COc1ccc(CC(C#N)c2cc3ccccc3[nH]2)cc1 (centres undefined)
inactive: NCI-H23 lung 87.1% | NCI-H226 lung 90.6% | NCI-H322M lung 92.9% | HOP-62 NSCLC 89% | NCI-H460 lung 97.2% | HOP-92 NSCLC 49.7% | A549/ATCC NSCLC 86.3% | 786-0 renal 94.7% | COLO 205 colon 99.8% | DU-145 prostate 101% | K-562 leukemia 80.5% | MALME-3M melanoma 89.3% | MDA-MB-231 breast 82.3% | RXF 393 renal 94.1% | SF-268 CNS 90.7% | SF-295 CNS 94.1% | SF-539 CNS 97.5% | UACC-257 melanoma 94.3% | M14 melanoma 84.2%

O=S(=O)(Nc1ccc(Cl)cc1)c1ccc(-c2cnc(C3CC3)o2)cc1
active: NCI-H460 lung 9.01% | COLO 205 colon 9.01% | K-562 leukemia 9.33% | RXF 393 renal -10.1% | SF-539 CNS -14.6%
inactive: NCI-H23 lung 34.5% | NCI-H226 lung 61.4% | NCI-H322M lung 44% | HOP-62 NSCLC 28.8% | HOP-92 NSCLC 41% | A549/ATCC NSCLC 40.4% | 786-0 renal 41.1% | DU-145 prostate 12.6% | MALME-3M melanoma 46.3% | MDA-MB-231 breast 26.9% | SF-268 CNS 43.5% | SF-295 CNS 33.6% | UACC-257 melanoma 56.1% | M14 melanoma 22%

COc1ccc(C2c3sc4c(F)cccc4c3Oc3nc[nH]c(=O)c32)cc1 (centres undefined)
inactive: NCI-H23 lung 78.4% | NCI-H226 lung 66.6% | NCI-H322M lung 68.6% | HOP-62 NSCLC 79.5% | NCI-H460 lung 82.7% | HOP-92 NSCLC 59.4% | NCI-H522 lung 80.1% | A549/ATCC NSCLC 88.8% | 786-0 renal 91.8% | DU-145 prostate 98.2% | K-562 leukemia 72.2% | MALME-3M melanoma 94.4% | MDA-MB-231 breast 72.7% | RXF 393 renal 72.3% | SF-268 CNS 82% | SF-295 CNS 88% | SF-539 CNS 77.4% | UACC-257 melanoma 105% | M14 melanoma 91.4%

O=C1N[C@@H]2NC(=[N+]3CCOCC3)N[C@@H]2N1
inactive: NCI-H23 lung 103% | NCI-H226 lung 94.8% | NCI-H322M lung 96.3% | HOP-62 NSCLC 103% | NCI-H460 lung 104% | HOP-92 NSCLC 120% | A549/ATCC NSCLC 101% | 786-0 renal 98.8% | COLO 205 colon 115% | DU-145 prostate 114% | K-562 leukemia 98.6% | MALME-3M melanoma 92.9% | MDA-MB-231 breast 103% | RXF 393 renal 116% | SF-268 CNS 100% | SF-295 CNS 99.9% | SF-539 CNS 98.2% | UACC-257 melanoma 109% | M14 melanoma 102%

COc1ccc(C2=Nc3c/c(=C\c4c(O)[nH]c5ccc(Cl)cc45)ccc3=N2)cc1
active: COLO 205 colon -9.26% | RXF 393 renal -27.2%
inactive: NCI-H23 lung 52.1% | NCI-H226 lung 66.5% | NCI-H322M lung 81.9% | HOP-62 NSCLC 28.2% | NCI-H460 lung 43.5% | HOP-92 NSCLC 52.8% | A549/ATCC NSCLC 62.5% | 786-0 renal 43.6% | DU-145 prostate 73.2% | K-562 leukemia 19.4% | MALME-3M melanoma 40.8% | MDA-MB-231 breast 42.7% | SF-268 CNS 53.4% | SF-295 CNS 29.6% | SF-539 CNS 59.9% | UACC-257 melanoma 54% | M14 melanoma 27.6%

O=S(=O)(Nc1ccccc1)c1ccc(C2CC3(Cl)C(Cl)=C(Cl)C2(Cl)C3(Cl)Cl)cc1 (centres undefined)
active: HOP-92 NSCLC -10.3% | SF-295 CNS 8.38%
inactive: NCI-H23 lung 22.1% | NCI-H226 lung 74.3% | NCI-H322M lung 61.5% | HOP-62 NSCLC 51.4% | NCI-H460 lung 21.1% | A549/ATCC NSCLC 30.2% | 786-0 renal 32.4% | COLO 205 colon 29.2% | DU-145 prostate 66.4% | K-562 leukemia 27% | MALME-3M melanoma 35.1% | MDA-MB-231 breast 59.3% | RXF 393 renal 32.9% | SF-268 CNS 57.2% | SF-539 CNS 72.9% | UACC-257 melanoma 36.8% | M14 melanoma 52.6%

CN1CCN(Cc2ccc(NC(=O)c3cncc(C#Cc4cnc(N)c5ccccc45)c3)cc2C(F)(F)F)CC1
active: NCI-H23 lung -74.1% | NCI-H226 lung -91% | NCI-H322M lung -87.1% | HOP-62 NSCLC -74.7% | NCI-H460 lung -77.3% | HOP-92 NSCLC -74.4% | A549/ATCC NSCLC -89.1% | 786-0 renal -79.6% | COLO 205 colon -78.1% | DU-145 prostate -97.6% | K-562 leukemia -13.3% | MALME-3M melanoma -88.6% | MDA-MB-231 breast -86.2% | RXF 393 renal -96.2% | SF-268 CNS -61.1% | SF-295 CNS -87.4% | SF-539 CNS -97.8% | UACC-257 melanoma -90.1% | M14 melanoma -79.3%

CSc1nnc(-c2cnn3c2NC(c2ccccc2)C3)n1-c1ccc(C(F)(F)F)cc1 (centres undefined)
active: K-562 leukemia 3.03%
inactive: NCI-H23 lung 72.6% | NCI-H226 lung 73.5% | NCI-H322M lung 72.3% | HOP-62 NSCLC 61.1% | NCI-H460 lung 61.8% | HOP-92 NSCLC 64.3% | A549/ATCC NSCLC 45.5% | 786-0 renal 66.1% | COLO 205 colon 63.9% | DU-145 prostate 85.1% | MALME-3M melanoma 69.8% | MDA-MB-231 breast 64.8% | RXF 393 renal 79.1% | SF-268 CNS 65.1% | SF-295 CNS 32% | SF-539 CNS 80.3% | UACC-257 melanoma 51.4% | M14 melanoma 54.3%

N#CC1=C(N)Oc2c(sc3c(F)cccc23)C1c1ccc(F)cc1 (centres undefined)
inactive: NCI-H23 lung 38.9% | NCI-H226 lung 36.5% | NCI-H322M lung 49.3% | HOP-62 NSCLC 35.1% | NCI-H460 lung 11.6% | HOP-92 NSCLC 44.5% | A549/ATCC NSCLC 25.7% | 786-0 renal 19.8% | DU-145 prostate 16.6% | K-562 leukemia 11.1% | MALME-3M melanoma 56.3% | MDA-MB-231 breast 39.6% | SF-268 CNS 54.4% | SF-295 CNS 14.6% | UACC-257 melanoma 60.5%
active: NCI-H522 lung -3.69% | RXF 393 renal -16.5% | SF-539 CNS -14.3% | M14 melanoma 0.877%

Clc1ccc2c(c1)N(c1ncnc3ccc(-c4cnc5[nH]ncc5c4)cc13)CC2
active: HOP-92 NSCLC -1.84% | A549/ATCC NSCLC 6.23% | RXF 393 renal -10.5%
inactive: NCI-H23 lung 52.5% | NCI-H226 lung 24.4% | NCI-H322M lung 11.8% | HOP-62 NSCLC 24.4% | NCI-H460 lung 20.1% | NCI-H522 lung 40.2% | 786-0 renal 18.1% | DU-145 prostate 22.4% | K-562 leukemia 51.1% | MALME-3M melanoma 40.2% | MDA-MB-231 breast 27.3% | SF-268 CNS 35.1% | SF-295 CNS 23.1% | SF-539 CNS 24.9% | UACC-257 melanoma 44.3% | M14 melanoma 43.4%

CN1CCN(Cc2ccc3c(NNC(=O)c4ccccc4)nc4cc(F)ccc4n23)CC1
inactive: NCI-H23 lung 29.9% | NCI-H226 lung 12.6% | NCI-H322M lung 28.2% | HOP-62 NSCLC 24.1% | HOP-92 NSCLC 50.7% | NCI-H522 lung 28% | A549/ATCC NSCLC 14.8% | 786-0 renal 26.4% | DU-145 prostate 27.1% | K-562 leukemia 13.6% | MALME-3M melanoma 23.5% | MDA-MB-231 breast 43.2% | RXF 393 renal 39% | SF-268 CNS 19.9% | SF-295 CNS 16.2% | SF-539 CNS 10.8% | UACC-257 melanoma 11.8%
active: NCI-H460 lung 3.88% | M14 melanoma 3.61%
